Results filed as inconclusive are left out. Calls of active or inactive are those of the source. The call rests on the fitted dose curve; in most records, active means well fitted inhibition curve with a large enough effect; inconclusive means small, poorly fitted or top-dose-only effect; inactive means no such curve, though single readings can be large or run the other way.

A short description of the assay: Counterscreen qHTS assay for inhibitors of N-terminal methyltransferase 1 (NTMT1): SPKRIA Counterscreen Assay. Conditions: biochemical qHTS; series mostly up to 99.2 µM. From the text:
Assay Submitter (PI): Rong Huang Ph.D,
Purdue University, West Lafayette, IN 47907
The N-terminal methytransferase 1 is the first methyltransferase that methylates protein alpha-N-amines and plays an important role in regulating cell mitosis, chromatin interactions and DNA repair. It is observed to be over-expressed in various cancer patient tissues like malignant melanoma and colorectal cancer tissues. Knockdown of NTMT1 in cancer cells causes cell mitotic defects and enhances sensitivity to DNA damaging chemotherapeutics. […] These critical cellular processes in which NTMT1 is implicated, coupled with emerging links to cellular dysfunction, strengthen the inference that NTMT1 is a compelling novel anticancer target. Progress have been made in understanding the molecular properties of NTMT1 and the biological consequences of protein alpha-N-terminal methylation, but there are no specific small molecule probes available for NTMT1 to fully characterize its MTase activity. To address this unmet need, a panel of assay is created and established to enable quantitative high-throughput screening (qHTS) for novel, potent, and selective small molecule NTMT1 inhibitors. Two orthogonal qHTS that use different reagents (ThioGlo vs. MTaseGlo) are developed for primary robotic screening against the NCATS chemical library of more than 400,000 small molecules. Identified inhibitors are reacquired, validated, and further characterized.
MTaseGlo Assay is a luminescence screen that measure the activity of methyltransferases based on the reaction product S-adenosyl homocysteine (SAH). The substrate SAM is converted to SAH upon enzyme activation. MTase-Glo reagent and detection solution convert SAH to ATP and measure the light from the luciferase reaction. Nicotinamide N-methyltransferase (NNMT) is a cystolic enzyme that catalyzes the transfer of a methyl group from the co-factor SAM onto the substrate, nicotinamide (NA) to form 1-methyl-nicotinamide (MNA) and SAH. NNMT MTaseGlo assay is used as a counterscreen to evaluate selectivity of identified inhibitors.
SPKRIA and Ac-RCC-10 control is provided by the Huang laboratory.
PROTOCOL TABLE; SEQUENCE No. (e.g., 1, 2, 3, etc.); […] (e.g., Cells, Incubation, Reagent, etc.); VALUE; DESCRIPTION
1; Reagent; 3 uL; dispense assay buffer.
2; Compound; 23 nL; pin compounds and control into the assay plate.
3; Time; 15 min; room temperature incubation.
4; Reagent; 1 uL; dispensed [4x] substrate or buffer.
5; Time; 30 min; incubate at room temperature.
6; Reagent; 1 uL; dispense MTase-Glo Reagent (R).
7; Time; 30 min; incubate at room temperature.
8; Reagent; 5 uL; dispense [1x] MTase-Glo Detection Solution to allow for ADP to be converted to ATP.
9; Centrifugation; 1,000 RPMs; assay plates were centrifuged.
10; Incubation; 30 min; room temperature.
11; Detection; Luminescence; ViewLux plate reader (clear filter, 10 second exposure).
NOTES (numbers refer to Sequence numbers above; values are from representative experiments)
1; Dispense the assay buffer into Greiner 1536-well black / solid bottom assay plate (Greiner Bio One, Monroe, NC).
2; Pin control inhibitor Ac-RCC1-10 at a final concentration range of 234 nM to 143 uM using a Wako Pin Tool (Wako Automation USA) equipped with a 1536-slotted pin array (Wako Automation, Richmond, VA). Pin compound library into the assay plates (columns 5 - 48) at a final concentration range of 97 nM to 250 uM.
3; Incubate the assay plates at room temperature.
4; Dispense 1 uL of substrate SPKRIA solution (final concentration 1 uM) or 1 uL buffer was added to the wells bringing the final assay volume to 4uL. The assay plate was covered with metal lids.
5; Incubate the assay plate at room temperature.
6; Dispense 1 uL of 5x MTase-Glo Reagent in the assay plate.
7; Incubate at room temperature to allow for SAH to be converted to ADP
8; Dispense 5 uL of 5x MTase-Glo Detection Solution in the assay plate to allow for ADP to be converted to ATP.
9; Assay plates were centrifuged for 15 seconds.
[…]
`CN(C)CCc1c[nH]c2cccc(O)c12`: the result was inactive. The same measure for `C[C@@H]1CC2=CC(=O)CC[C@@H]2[C@H]2CC[C@@]3(C)[C@@H](CC[C@]3(C)O)[C@@H]21`: “inactive”; for `C[C@]12CC[C@H]3[C@@H](CCC4=CC(=O)CC[C@@H]43)[C@@H]1CC[C@@H]2O`: “inactive”.

Regarding `CCc1cc(OC)c(C[C@H](C)N)cc1OC`, the result was inactive. The same measure for `C=CC[C@]1(O)CC[C@H]2[C@@H]3CCC4=CC(=O)CCC4=C3C=C[C@@]21C`: “inactive”; for `C[C@H](N)C(=O)c1ccccc1`: “inactive”. Take `CC[C@]1(O)CC[C@H]2[C@@H]3CCC4=CCCC[C@@H]4[C@H]3CC[C@@]21C`: the call was inactive. Consider `C[C@]12CCC(=O)C=C1CC[C@@H]1[C@@H]2CC[C@@]2(C)[C@H]1CC[C@]2(C)O`, for which the molecule was classed as inactive.

These data come from PubChem BioAssay AID1645879 (National Center for Advancing Translational Sciences (NCATS), 2021).
